Out of some 16,000 compounds screened, about 5,100 (32%) were called active. Roughly 25% stayed inconclusive and do not appear here. The list shows a part of the results. Values without a mark were called inactive. Calls come from the whole dose curve; as a rule, active = well fitted curve in the direction sought with a large enough effect; inconclusive = small, poorly fitted or top-dose-only effect, or effect the other way; inactive = no such curve, though single readings can be large or run the other way.
These compounds were tested against Cytochrome P450 3A4 (Homo sapiens) (UniProt P08684) (assay: Cytochrome panel assay with activity outcomes). Details: recombinant CYP, pro-luciferin dealkylation, luminescence, p450-cyp3a4; series mostly up to 57.1 µM; activity, negative = inhibition: at the top concentration.
% is set by controls: 0 for no effect and ±100 for the full control effect.

Chain of Cytochrome P450 3A4 (Homo sapiens) (P08684 whole entry, looked up): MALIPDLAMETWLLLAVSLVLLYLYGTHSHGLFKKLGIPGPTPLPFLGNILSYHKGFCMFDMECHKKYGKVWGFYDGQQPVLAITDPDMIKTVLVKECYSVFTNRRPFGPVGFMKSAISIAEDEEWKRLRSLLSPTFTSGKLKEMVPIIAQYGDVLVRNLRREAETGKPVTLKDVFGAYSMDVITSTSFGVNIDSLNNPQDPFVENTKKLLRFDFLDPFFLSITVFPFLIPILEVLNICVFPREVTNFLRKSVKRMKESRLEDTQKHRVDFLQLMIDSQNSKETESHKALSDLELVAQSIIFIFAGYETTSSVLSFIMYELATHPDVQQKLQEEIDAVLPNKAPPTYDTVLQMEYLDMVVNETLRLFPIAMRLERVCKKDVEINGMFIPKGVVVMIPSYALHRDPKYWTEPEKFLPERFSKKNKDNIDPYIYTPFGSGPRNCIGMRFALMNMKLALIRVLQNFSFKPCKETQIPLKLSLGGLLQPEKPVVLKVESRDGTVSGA

Row | Structure (SMILES) | activity, negative = inhibition | AC50
1 | COCCN(C(=O)Nc1ccc(OC)cc1OC)C1CCN(C(C)=O)CC1 | -11.9% | –
2 | COc1ccc(S(=O)(=O)NNC(=O)C2Cc3c(ccc4ccccc34)O2)cc1 (stereo not drawn) | – | 10 µM (active)
3 | CC(=O)OC[C@@H]1O[C@@H](O/N=C2/C[C@@H](O)[C@@H](O)[C@@H]3[C@@H]4C(=O)N([C@@H](C)c5ccccc5)C(=O)[C@H]4CC[C@H]23)[C@H](OC(C)=O)[C@H](OC(C)=O)[C@@H]1OC(C)=O | -29.1% [at 11.4 µM] | –
4 | COc1cc2c(cc1NC(=O)Nc1ccccc1)oc1ccccc12 | -27.3% | –
5 | NC(=O)C1=CN([C@@H]2O[C@@H](COP(=O)(O)OP(=O)(O)OC[C@@H]3O[C@H](n4cnc5c(N)ncnc54)[C@@H](OP(=O)(O)O)[C@@H]3O)[C@H](O)[C@@H]2O)C=CC1 | 0.506% | –
6 | C[N+]1(CCC(=O)c2ccco2)CC2CCC(CC2)C1 (stereo not drawn) | 1.47% [at 11.4 µM] | –
7 | Cc1nn2c(C)nc3sc4c(c3c2nc1=O)CC(C)(C)OC4 | 10.7% | –
8 | Cc1cc(O)c(C(C)C)cc1N=Cc1ccccc1O | – | 3.16 µM (active)
9 | N#Cc1ccccc1/C=N/Nc1nc(-c2ccccc2)c2cc(Cl)ccc2n1 | – | 6.31 µM (active)
10 | O=c1nc2ccccc2c2n1CC(CN1CCN(c3cccc(Cl)c3)CC1)N2 (stereo not drawn) | 15.2% | –
11 | CN(C)c1ncc2nc(-c3cc(F)cc(F)c3)c(=O)n(CCc3ccccc3)c2n1 | -13% | –
12 | COc1ccc(CCN2C(=NC(=O)CCC(=O)O)SC3CS(=O)(=O)CC32)cc1 (stereo not drawn) | 8.98% | –
13 | O=C1c2cccnc2C(=O)N1Cc1ccc(F)cc1 | 7.01% | –
14 | Cc1ccccc1N1CCN(C(=O)c2ccccc2NC(=O)/C=C\C(=O)O)CC1 | -14.2% | –
15 | O=C(Nc1ccc2oc(-c3ccccc3F)nc2c1)c1ccc2c(c1)OCCO2 | – | 3.16 µM (active)
16 | CN1CCN(c2ccc([N+](=O)[O-])cc2C(=O)N2CCOCC2)CC1 | -0.527% | –
17 | CC(C)c1nnc(-c2ccc(Cl)cc2)c(N(C)C)n1 | -7.47% [at 2.29 µM] | –
18 | CCCc1c(OCCCOc2ccc(OCC(=O)O)cc2)ccc(C(C)=O)c1O | -20.2% | –
19 | CC(=O)Nc1nonc1NC(=O)c1ccc(C(C)(C)C)cc1 | -6.73% [at 11.4 µM] | –
20 | Cc1ccc(-c2c(C#N)c(N)n(-c3ccccc3)c(=O)c2C#N)cc1 | -3.64% [at 2.29 µM] | –
21 | O[C@@H](C1=C/C(=C\c2ccncc2)c2ccccc21)c1ccncc1 | – | 0.794 µM (active)
22 | O=C(COC(=O)c1cccnc1)c1ccc(Cl)c(Cl)c1 | – | 0.562 µM (active)
23 | CC(=O)Nc1cccc(N2C(=O)CCC2=O)c1 | -4.58% | –
24 | CSCC[C@@H]1NC(=O)C/C=C\[C@@H](C)COC(=O)[C@H](C)COC1=O | -24% [at 11.4 µM] | –

Row | Structure (SMILES) | activity, negative = inhibition | AC50
25 | N#Cc1cccc(NC(=O)N2CC[C@@]3(CCCN(S(=O)(=O)c4ccccc4)C3)C2)c1 | – | 3.16 µM (active)
26 | CCOC(=O)c1[nH]c(C)c(C)c1C | -10.8% | –
27 | Cc1cc(N2CCOCC2)ncc1[N+](=O)[O-] | 8.16% [at 2.29 µM] | –
28 | COc1ccc(-n2c(C)n[nH]c2=O)cc1OC | 2.19% | –
29 | O=C(CSc1nc2ccccc2[nH]1)Nc1c(F)cccc1F | – | 14.1 µM (active)
30 | Nc1ccc(S(=O)(=O)Nc2cnc3ccccc3n2)cc1 | -8.37% [at 11.4 µM] | –
31 | CSC1(SC2=NCCN2)SC2(NCCN2)S1 | – | 1.26 µM (active)
32 | [N-]=[N+]=NC[C@@H]1O[C@@H](n2cnc3c(N)ncnc32)[C@@H]2O[C@@H]21 | -11.8% [at 11.4 µM] | –
33 | COc1cccc(NC(=O)c2oc3ccccc3c2NC(C)=O)c1 | – | 11.2 µM (active)
34 | CN1CCN(c2nc(-c3ccccc3)cc(C(F)(F)F)n2)CC1 | -3.68% | –
35 | Oc1ccc(-c2[nH]ncc2-c2ccc(Cl)cc2)c(O)c1 | – | 0.562 µM (active)
36 | COc1cccc(-c2cncnc2NCCc2c[nH]c3ccc(OC)cc23)c1 | – | 0.501 µM (active)
37 | CC(=O)NC1(c2cccc(F)c2)CCN(CC(=O)NC(C)C)CC1 | -4.95% | –
38 | C#CCn1c(=O)c2c(ncn2C)n(C)c1=O | -5.18% | –
39 | CCOc1ccc(-c2nnn(CC(=O)Nc3cc(OC)ccc3OC)n2)cc1OCC | – | 3.55 µM (active)
40 | CC(C)[C@H](N)c1nnc(SC/C=C/c2ccccc2)o1 | – | 1.26 µM (active)
41 | O=C(c1cnccn1)N1CCC2(CCCN(c3cccc(-c4ccccc4)c3)C2)CC1 | – | 2 µM (active)
42 | Cc1cc2nc(SCCOC(=O)Nc3ccc(Cl)cc3)nc(C)c2cc1C | 23.5% | –
43 | C/C(=N\NC(N)=O)c1ccc(Cl)cc1 | -0.483% [at 11.4 µM] | –
44 | CCc1c2c(nc3ccc(OC)cc13)COC2 | – | 15.8 µM (active)
45 | CO[C@@H]1COC(=O)C/C=C\[C@H](C)COC(=O)[C@H](C)NC(=O)C/C=C\[C@H]1C | -19.1% [at 11.4 µM] | –
46 | Cc1cc(C)c(NC(=O)CSc2nnc(Cc3cccn3C)n2-c2ccc(F)cc2)c(C)c1 | – | 1.58 µM (active)
47 | CCOC(=O)c1ccc(CNC(=O)C2CCCCC2C(=O)OCC(F)(F)F)o1 (stereo not drawn) | -12.7% | –
48 | CCOC(=O)[C@]1(CC(=O)O)CCCC1=O | -3.51% [at 11.4 µM] | –

— PubChem BioAssay AID1851 (National Center for Advancing Translational Sciences (NCATS), 2009)
